From the supplement of paper PMC8728848
This is one part of a sample in which the strongest signals are shown more often than they occur.

What was measured:
Assay in all cases: glycan array binding signal (z-score within array); higher = stronger binding
Conditions in all cases: glycan notation: IUPAC condensed, linker removed
[1] = molecular target: Gal(b1-4)GlcNAc(b1-3)[GlcNAc(b1-6)]Gal(b1-4)GlcNAc
Outline: (§1)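 Negative Z-scores can be read as non-binding. The Z-score is calculated within each array and then averaged across arrays of one protein sequence at different concentrations or buffers and across linkers. Arrays, 3228 in all, were curated from the Consortium for Functional Glycomics database and kept only where the protein sequence was available.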

[2] = molecular target: Gal(b1-4)GlcNAc(b1-6)[Gal(b1-4)GlcNAc(b1-3)]GalNAc
Outline: as §1

[3] = molecular target: Gal3S(b1-4)[Fuc(a1-3)]GlcNAc6S
Outline: as §1

Gal6P(b1-4)GlcNAc = molecular target: Gal6P(b1-4)GlcNAc
Outline: as §1

[4] = molecular target: GalNAc(b1-3)Gal(a1-6)Gal(b1-4)Glc
Outline: as §1

GalNAc(b1-4)GlcNAc = molecular target: GalNAc(b1-4)GlcNAc
Outline: as §1

[5] = molecular target: GalNAc(b1-4)GlcNAc(b1-2)Man(a1-3)[GalNAc(b1-4)GlcNAc(b1-2)Man(a1-6)]Man(b1-4)GlcNAc(b1-4)GlcNAc
Outline: as §1

GalNAc4S6S(b1-4)GlcNAc = molecular target: GalNAc4S6S(b1-4)GlcNAc
Outline: as §1

[6] = molecular target: Glc(a1-6)Glc(a1-6)Glc(a1-6)Glc
Outline: as §1

GlcA(b1-3)GlcNAc = molecular target: GlcA(b1-3)GlcNAc
Outline: as §1

[7] = molecular target: GlcNAc(b1-3)Gal(b1-4)GlcNAc(b1-2)Man(a1-3)[GlcNAc(b1-3)Gal(b1-4)GlcNAc(b1-2)Man(a1-6)]Man(b1-4)GlcNAc(b1-4)GlcNAc
Outline: as §1

[8] = molecular target: GlcNAc(b1-3)Gal(b1-4)GlcNAc(b1-3)Gal(b1-4)GlcNAc(b1-3)Gal(b1-4)GlcNAc(b1-2)[GlcNAc(b1-3)Gal(b1-4)GlcNAc(b1-3)Gal(b1-4)GlcNAc(b1-3)Gal(b1-4)GlcNAc(b1-6)]Man(a1-6)[GlcNAc(b1-3)Gal(b1-4)GlcNAc(b1-3)Gal(b1-4)GlcNAc(b1-3)Gal(b1-4)GlcNAc(b1-2)Man(a1-3)]Man(b1-4)GlcNAc(b1-4)[Fuc(a1-6)]GlcNAc
Outline: as §1

[9] = molecular target: GlcNAc(b1-6)Gal(b1-4)GlcNAc
Outline: as §1

[10] = molecular target: Man(a1-3)[Man(a1-6)]Man(b1-4)GlcNAc(b1-4)GlcNAc
Outline: as §1

[11] = molecular target: Man(a1-3)[Man(a1-6)]Man(b1-4)GlcNAc(b1-4)[Fuc(a1-6)]GlcNAc
Outline: as §1

MurNAc(b1-4)GlcNAc = molecular target: MurNAc(b1-4)GlcNAc
Outline: as §1

[12] = molecular target: Neu5Ac(a2-3)Gal(b1-3)GalNAc
Outline: as §1

[13] = molecular target: Neu5Ac(a2-3)Gal(b1-3)GlcNAc(b1-2)Man(a1-3)[Neu5Ac(a2-3)Gal(b1-3)GlcNAc(b1-2)Man(a1-6)]Man(b1-4)GlcNAc(b1-4)GlcNAc
Outline: as §1

[14] = molecular target: Neu5Ac(a2-3)Gal(b1-4)GlcNAc(b1-2)[Neu5Ac(a2-3)Gal(b1-4)GlcNAc(b1-6)]Man(a1-6)[Neu5Ac(a2-3)Gal(b1-4)GlcNAc(b1-2)Man(a1-3)]Man(b1-4)GlcNAc(b1-4)GlcNAc
Outline: as §1

[15] = molecular target: Neu5Ac(a2-3)Gal(b1-4)GlcNAc(b1-3)Gal(b1-4)GlcNAc
Outline: as §1

[16] = molecular target: Neu5Ac(a2-3)Gal(b1-4)GlcNAc(b1-3)Gal(b1-4)GlcNAc(b1-3)Gal(b1-4)GlcNAc(b1-2)Man(a1-3)[Neu5Ac(a2-3)Gal(b1-4)GlcNAc(b1-3)Gal(b1-4)GlcNAc(b1-3)Gal(b1-4)GlcNAc(b1-2)Man(a1-6)]GalNAc
Outline: as §1

[17] = molecular target: Neu5Ac(a2-6)Gal(b1-4)GlcNAc(b1-2)Man(a1-3)[GlcNAc(b1-4)][Neu5Ac(a2-6)Gal(b1-4)GlcNAc(b1-2)Man(a1-6)]Man(b1-4)GlcNAc(b1-4)GlcNAc
Outline: as §1

[18] = molecular target: Neu5Ac(a2-6)Gal(b1-4)GlcNAc(b1-2)[Neu5Ac(a2-6)Gal(b1-4)GlcNAc(b1-4)]Man(a1-3)[GlcNAc(b1-4)][Neu5Ac(a2-6)Gal(b1-4)GlcNAc(b1-4)Man(a1-6)]Man(b1-4)GlcNAc(b1-4)GlcNAc
Outline: as §1

[19] = molecular target: Neu5Ac(a2-6)Gal(b1-4)GlcNAc6S
Outline: as §1

[20] = molecular target: Neu5Ac(a2-8)Neu5Ac(a2-8)Neu5Ac(a2-3)Gal(b1-4)Glc
Outline: as §1

B1: GS13971A-bth-447-22-447 (Bacteroides thetaiotaomicron) (protein)
chain: EDVDNERSKGMFSASQSGFSTIEVYDLGPLNKIDLSIAKAGLEDTGGTVTFSVEQSLLDSLNNADGTSYQLLPPECYTIENATYSVSPGGDRRVTGGSLVYDPHKIYNLCGFDELKYVLPLRVSSTGTPMNSDRTATLYGFIVKEAIVRLASTGGDFVVEGGTTTSPMNLDTEISFENEWDLTTSFATKGADYVDNYNSANSTYYIPLPSDFYTLPDVTIAKGKTTGGSAISLLGETLPPGNYLLPVSLGGLSGQGDASINIDKETVANYFVIKQGGPINRDHWTVTANTEEKTGEVSAAYPHNGQTISLIDGEINTFWHSKWQGGEVAPPYEIILDMGKENSVSQLGLIARQNALTSMNLEIYAGDDGETWNLIGKYFFDGSIKTEQMVPVKACDARWIRIYIPTLGSGSSVGHLAEIYVYGTDK
- glycan array binding signal (z-score) [1]: 0.129
- glycan array binding signal (z-score) [2]: -0.463
- glycan array binding signal (z-score) [3]: 0.338
- glycan array binding signal (z-score) (Gal6P(b1-4)GlcNAc): -0.674
- glycan array binding signal (z-score) [4]: -0.007
- glycan array binding signal (z-score) (GalNAc(b1-4)GlcNAc): 2.92
- glycan array binding signal (z-score) [5]: 5.75
- glycan array binding signal (z-score) (GalNAc4S6S(b1-4)GlcNAc): -0.217
- glycan array binding signal (z-score) [6]: 0.028
- glycan array binding signal (z-score) (GlcA(b1-3)GlcNAc): -0.782
- glycan array binding signal (z-score) [7]: -0.725
- glycan array binding signal (z-score) [8]: 2.94
- glycan array binding signal (z-score) [9]: 2.1
- glycan array binding signal (z-score) [10]: 0.252
- glycan array binding signal (z-score) [11]: -0.859
- glycan array binding signal (z-score) (MurNAc(b1-4)GlcNAc): -0.36
- glycan array binding signal (z-score) [12]: 0.032
- glycan array binding signal (z-score) [13]: -0.673
- glycan array binding signal (z-score) [14]: 1.47
- glycan array binding signal (z-score) [15]: 1.45
- glycan array binding signal (z-score) [16]: 2.81
- glycan array binding signal (z-score) [17]: 0.18
- glycan array binding signal (z-score) [18]: -1.25
- glycan array binding signal (z-score) [19]: -1.24
- glycan array binding signal (z-score) [20]: 1.11
